Inconclusive results are not listed. A call without a number means that no potency is given here. The source made the active and inactive calls. Calls follow the shape of the dose curve; as a rule, active = well fitted curve in the direction sought with a large enough effect; inconclusive = small, poorly fitted or top-dose-only effect, or effect the other way, or another doubt; inactive = no such curve, though single readings can be large or run the other way.
Assay: Secondary Assay for lipid storage modulators: AML12 cell LDSA assay for probe SAR
Summary of the method: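 Lipid-droplet accumulation in oleic acid (400 uM)-loaded AML12 cells was read as BODIPY 493/503 fluorescence, with CMTPX staining counting cells, after 18-24 h at 24 degree celsius with compound. Activity normalised to 20 uM Triacsin C (100% inhibition).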

Row | SMILES | Potency
1 | COc1ccc(Cl)cc1NC(=S)N1CCN(c2ccccc2F)CC1 | inactive
2 | O=C(NC1CCCc2c1cnn2-c1ccc(F)cc1F)c1ccncc1 (centres undefined) | inactive
3 | CC(C)(C)n1ncc2c(=O)n(Cc3ccc(-c4ccccc4C#N)cc3)cnc21 | inactive
4 | CCOC(=O)C1CCN(C(=O)C(C)(C)NC(=O)Nc2ccc3sccc3c2)CC1 | inactive
5 | CCOc1ccc(CCNC(=O)c2cc3sccc3n2C)cc1OCC | inactive
6 | O=C(CSc1nnc(NCc2ccccc2)s1)Nc1nc(-c2ccc(F)c(F)c2)cs1 | inactive
7 | O=C(Cc1cccs1)Nc1nc(-c2ccc3c(c2)CCC3)cs1 | inactive
8 | COc1ccc(-c2cnc(SCC(=O)Nc3nc(C)cs3)n2Cc2ccco2)cc1 | inactive
9 | CN(C)CC(=O)NC1CCCc2c1cnn2-c1ccc(F)cc1F (centres undefined) | inactive
10 | CCn1c(C(=O)NCCc2ccc(OC)cc2)cc2sccc21 | inactive
11 | CCOC(=O)C1CCN(C(=O)C(C)(C)NC(=O)Nc2ccc([N+](=O)[O-])cc2)CC1 | inactive
12 | Cc1sc(NC(=O)Cc2cccs2)nc1-c1ccccc1 | inactive
13 | Cc1ccc(CC(=O)Nc2nc(-c3cccs3)cs2)cc1 | inactive
14 | O=C(Cc1cccs1)Nc1nc(-c2ccc(F)cc2)cs1 | inactive
